Results filed as inconclusive are left out. Activity calls are given as the source filed them. Calls come from the whole dose curve; as a rule, active = well fitted curve in the direction sought with a large enough effect; inconclusive = small, poorly fitted or top-dose-only effect, or another doubt; inactive = no such curve, though single readings can be large; an effect the other way counts as inactive or inconclusive.
How the values were obtained:
HaCat = experiment: Cytotoxic Profiling of Annotated Libraries Using Quantitative High-Throughput Screening (AID 1296008); settings: Five cell lines viability, CellTiter-Glo ATP luminescence, 48-72 h; max response: active compounds read low; note: nearly all actives have a fitted effect of over 60% in size
Outline: (§1)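 Cytotoxicity was measured as CellTiter-Glo ATP luminescence, read after 10 min at room temperature. Compound treatment of the cells lasted 48 or 72 hr at 37 degrees Celsius in a qHTS format.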

KB-3-1 = experiment: as above; settings: Five cell lines viability, CellTiter-Glo ATP luminescence, 48-72 h; max response: active compounds read low
Outline: as §1

NIH3T3 [1] = experiment: as above; settings: Five cell lines viability, CellTiter-Glo ATP luminescence, 48-72 h; max response: active compounds read low
Outline: as §1

MCC-13 = experiment: qHTS assay to identify novel small-molecules to repurpose for Merkel cell carcinoma treatment (AID 1296009); settings: MCC and control cell lines, CellTiter-Glo viability, 72 h; series mostly up to 46 µM; note: nearly all actives have a fitted effect of over 60% in size
Outline: (§2)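 After compound transfer in DMSO, plates were kept 72 hr at 37 degree celsius. Luminescent ATP signal from CellTiter-Glo served as viability measure, normalized against DMSO and no-cell controls.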

MCC-26 = experiment: as above; settings: MCC and control cell lines, CellTiter-Glo viability, 72 h; series mostly up to 46 µM
Outline: as §2

MKL-1 = experiment: as above; settings: MCC and control cell lines, CellTiter-Glo viability, 72 h; series mostly up to 46 µM
Outline: as §2

MKL-2 = experiment: as above; settings: MCC and control cell lines, CellTiter-Glo viability, 72 h; series mostly up to 46 µM
Outline: as §2

UISO = experiment: as above; settings: MCC and control cell lines, CellTiter-Glo viability, 72 h; series mostly up to 46 µM
Outline: as §2

WaGa = experiment: as above; settings: MCC and control cell lines, CellTiter-Glo viability, 72 h; series mostly up to 46 µM
Outline: as §2

C33A = experiment: Primary qHTS to identify gynecologic anti-cancer compounds using libraries of approved drugs and bioactive compounds (AID 1345084); settings: Gynecologic cancer cell panel viability, ATPlite luminescence, 48 h; series mostly up to 57.5 µM; note: nearly all actives have a fitted effect of over 55% in size
Outline: (§3)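 ATP-based viability (ATPlite), 1,000 cells/well, 16 h pre-incubation, 48 h compound at 37 C, 5% CO2, 15 min RT before read.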

CAOV3 = experiment: as above; settings: Gynecologic cancer cell panel viability, ATPlite luminescence, 48 h; series mostly up to 57.5 µM
Outline: as §3

CASKI = experiment: as above; settings: Gynecologic cancer cell panel viability, ATPlite luminescence, 48 h; series mostly up to 57.5 µM
Outline: as §3

Es-2 = experiment: as above; settings: Gynecologic cancer cell panel viability, ATPlite luminescence, 48 h; series mostly up to 57.5 µM
Outline: as §3

HeLa = experiment: as above; settings: Gynecologic cancer cell panel viability, ATPlite luminescence, 48 h; series mostly up to 57.5 µM
Outline: as §3

Hek293T = experiment: as above; settings: Gynecologic cancer cell panel viability, ATPlite luminescence, 48 h, control line for the selectivity index; series mostly up to 57.5 µM
Outline: as §3

JEG-3 = experiment: as above; settings: Gynecologic cancer cell panel viability, ATPlite luminescence, 48 h; series mostly up to 57.5 µM
Outline: as §3

OV90 = experiment: as above; settings: Gynecologic cancer cell panel viability, ATPlite luminescence, 48 h; series mostly up to 57.5 µM
Outline: as §3

NIH3T3 [2] = experiment: qHTS assay to identify novel small-molecules to repurpose for Merkel cell carcinoma treatment (AID 1296009); settings: MCC and control cell lines, CellTiter-Glo viability, 72 h; at 44.8 µM (top of the series) unless noted; note: nearly all actives have a fitted effect of over 60% in size
Outline: as §2
% is set by controls: 0 for no effect and ±100 for the full control effect.

CCOC(=O)c1ccc(OCCN2C[C@H](O)[C@@H](O)[C@H](O)[C@H]2CO)cc1
inactive: max response (HaCat) -6.67% | outcome (KB-3-1) | max response (NIH3T3 [1]) -0.529% | Potency (MCC-13) | Potency (MCC-26) | Potency (MKL-1) | Potency (MKL-2) | Potency (UISO) | Potency (WaGa) | Potency (C33A) | Potency (CAOV3) | Potency (CASKI) | Potency (Es-2) | Potency (HeLa) | Potency (Hek293T) | Potency (JEG-3) | Potency (OV90)

CN1C(CSCC(F)(F)F)Nc2cc(Cl)c(S(N)(=O)=O)cc2S1(=O)=O (stereo unspecified)
inactive: max response (HaCat) 4.02% | max response (KB-3-1) 38.2% | outcome (NIH3T3 [1]) | Potency (MCC-13) | Potency (MCC-26) | Potency (MKL-1) | Potency (MKL-2) | outcome (NIH3T3 [2]) | Potency (UISO) | Potency (WaGa) | Potency (C33A) | Potency (CAOV3) | Potency (CASKI) | Potency (Es-2) | Potency (HeLa) | Potency (Hek293T) | Potency (JEG-3) | Potency (OV90)

OCCCc1ccccc1
inactive: max response (HaCat) -3% | max response (KB-3-1) -4.85% | outcome (NIH3T3 [1]) | Potency (MCC-13) | Potency (MCC-26) | Potency (MKL-1) | Potency (MKL-2) | outcome (NIH3T3 [2]) | Potency (UISO) | Potency (WaGa) | Potency (C33A) | Potency (CAOV3) | Potency (CASKI) | Potency (Es-2) | Potency (HeLa) | Potency (Hek293T) | Potency (JEG-3) | Potency (OV90)

CN1C(=O)c2ccccc2C1=O
inactive: max response (HaCat) -13.2% | max response (KB-3-1) -21% | max response (NIH3T3 [1]) -7.13% | Potency (MCC-13) | Potency (MCC-26) | Potency (MKL-1) | Potency (MKL-2) | Potency (UISO) | Potency (WaGa) | Potency (C33A) | Potency (CAOV3) | Potency (CASKI) | Potency (Es-2) | Potency (HeLa) | Potency (Hek293T) | Potency (OV90)

OCCOCCN1CCN(C(c2ccccc2)c2ccc(Cl)cc2)CC1 (stereo unspecified)
inactive: max response (HaCat) -23.3% | max response (KB-3-1) 15.7% | outcome (NIH3T3 [1]) | Potency (MCC-13) | Potency (MCC-26) | Potency (MKL-1) | Potency (MKL-2) | outcome (NIH3T3 [2]) | Potency (UISO) | Potency (C33A) | Potency (CAOV3) | Potency (CASKI) | Potency (Es-2) | Potency (HeLa) | Potency (Hek293T) | Potency (JEG-3)

CCCCC(=O)OCC(=O)[C@H]1[C@H](C)C[C@H]2[C@@H]3C[C@H](F)C4=CC(=O)C=C[C@]4(C)[C@@]3(F)[C@@H](O)C[C@@]21C
inactive: max response (HaCat) 1.04% | max response (KB-3-1) -3.44% | max response (NIH3T3 [1]) -6.1% | Potency (MCC-13) | Potency (MCC-26) | Potency (MKL-1) | Potency (MKL-2) | Potency (UISO) | Potency (WaGa) | Potency (C33A) | Potency (CAOV3) | Potency (CASKI) | Potency (Es-2) | Potency (HeLa) | Potency (Hek293T) | Potency (JEG-3) | Potency (OV90)

OCc1cccnc1
inactive: max response (HaCat) 3.51% | max response (KB-3-1) 3.27% | outcome (NIH3T3 [1]) | Potency (MCC-13) | Potency (MCC-26) | Potency (MKL-1) | Potency (MKL-2) | outcome (NIH3T3 [2]) | Potency (UISO) | Potency (WaGa) | Potency (C33A) | Potency (CAOV3) | Potency (CASKI) | Potency (Es-2) | Potency (HeLa) | Potency (Hek293T) | Potency (JEG-3) | Potency (OV90)

N[C@@H](Cc1cc(I)c(O)c(I)c1)C(=O)O
inactive: max response (HaCat) 4.36% | max response (KB-3-1) -0.833% | max response (NIH3T3 [1]) -12.4% | Potency (MCC-13) | Potency (MCC-26) | Potency (MKL-1) | Potency (MKL-2) | Potency (UISO) | Potency (WaGa) | Potency (C33A) | Potency (CAOV3) | Potency (CASKI) | Potency (Es-2) | Potency (HeLa) | Potency (Hek293T) | Potency (JEG-3) | Potency (OV90)

Cc1ccccc1C(=O)N1CC/C(=N\OS(=O)(=O)O)c2ccc(Cl)cc21
inactive: max response (HaCat) -13.2% | max response (KB-3-1) 9.71% | max response (NIH3T3 [1]) -8.25% | Potency (MCC-13) | Potency (MCC-26) | Potency (MKL-1) | Potency (MKL-2) | Potency (UISO) | Potency (WaGa) | Potency (C33A) | Potency (CAOV3) | Potency (CASKI) | Potency (Es-2) | Potency (HeLa) | Potency (Hek293T) | Potency (JEG-3) | Potency (OV90)

Nc1nnnn1-c1ccccc1
inactive: max response (HaCat) -26.2% | max response (KB-3-1) 7.05% | max response (NIH3T3 [1]) -4.79% | Potency (MCC-13) | Potency (MCC-26) | Potency (MKL-1) | Potency (MKL-2) | Potency (UISO) | Potency (WaGa) | Potency (C33A) | Potency (CAOV3) | Potency (CASKI) | Potency (Es-2) | Potency (HeLa) | Potency (Hek293T) | Potency (JEG-3) | Potency (OV90)

O=C(NN1CCCC1)NS(=O)(=O)c1ccc(Cl)cc1
inactive: max response (HaCat) -45.6% | max response (KB-3-1) 5.98% | max response (NIH3T3 [1]) 4.71% | Potency (MCC-13) | Potency (MCC-26) | Potency (MKL-1) | Potency (MKL-2) | Potency (UISO) | Potency (WaGa) | Potency (C33A) | Potency (CAOV3) | Potency (CASKI) | Potency (Es-2) | Potency (HeLa) | Potency (Hek293T) | Potency (JEG-3) | Potency (OV90)

CC(C)C(C)(C)C(C)(C)C(C)(C)S
inactive: max response (HaCat) 4.37% | max response (KB-3-1) -15.8% | max response (NIH3T3 [1]) -4.3% | Potency (MCC-13) | Potency (MCC-26) | Potency (MKL-1) | Potency (MKL-2) | Potency (UISO) | Potency (WaGa) | Potency (C33A) | Potency (CAOV3) | Potency (CASKI) | Potency (Es-2) | Potency (HeLa) | Potency (Hek293T) | Potency (OV90)

CO[C@]1(NC(=O)CSC(F)F)C(=O)N2C(C(=O)O)=C(CSc3nnnn3CCO)CO[C@H]21
inactive: max response (HaCat) 4.33% | outcome (KB-3-1) | max response (NIH3T3 [1]) 1.66% | Potency (MCC-13) | Potency (MCC-26) | Potency (MKL-1) | Potency (MKL-2) | Potency (UISO) | Potency (WaGa) | Potency (C33A) | Potency (CAOV3) | Potency (CASKI) | Potency (Es-2) | Potency (HeLa) | Potency (Hek293T) | Potency (JEG-3) | Potency (OV90)

O=C(O)CNC(=O)CNC(=O)CNC(=O)CSC(=O)c1ccccc1
inactive: max response (HaCat) -1.1% | max response (KB-3-1) 4.32% | max response (NIH3T3 [1]) 1.99% | Potency (MCC-13) | Potency (MCC-26) | Potency (MKL-1) | Potency (MKL-2) | Potency (UISO) | Potency (WaGa) | Potency (CASKI) | Potency (Es-2) | Potency (HeLa) | Potency (Hek293T) | Potency (JEG-3) | Potency (OV90)
